Test results from PubChem BioAssay.

What was measured:
[1] = target: Tumor necrosis factor receptor superfamily member 10B (Homo sapiens) (UniProt O14763); test: caspase-8 TRAIL sensitization, hit retest, confirmation, cell-based, NB7+caspase-8, with/without TRAIL, luminescence panel (AID 651596); settings: NB7 neuroblastoma + caspase-8, TRAIL sensitization, luminescence viability, with TRAIL, mean of runs, at 10 µM, stronger effect = higher value
[2] = as above; settings: NB7 neuroblastoma + caspase-8, without TRAIL, luminescence viability, without TRAIL, mean of runs, at 10 µM

Tumor necrosis factor receptor superfamily member 10B (Homo sapiens), sequence (O14763 whole entry, looked up): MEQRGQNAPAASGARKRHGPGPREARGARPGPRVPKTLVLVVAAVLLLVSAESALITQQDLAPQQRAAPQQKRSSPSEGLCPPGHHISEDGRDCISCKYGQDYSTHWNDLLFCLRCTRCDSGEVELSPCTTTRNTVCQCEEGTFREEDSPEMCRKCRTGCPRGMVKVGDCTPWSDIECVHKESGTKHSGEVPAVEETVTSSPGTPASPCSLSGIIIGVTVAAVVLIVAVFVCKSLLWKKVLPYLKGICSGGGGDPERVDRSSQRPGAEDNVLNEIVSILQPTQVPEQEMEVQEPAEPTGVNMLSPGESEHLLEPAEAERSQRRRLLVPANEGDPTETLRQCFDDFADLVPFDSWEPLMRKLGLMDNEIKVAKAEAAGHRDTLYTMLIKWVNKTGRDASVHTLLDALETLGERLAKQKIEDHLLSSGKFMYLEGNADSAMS

SMILES | activity [1] [%] | activity [2] [%]
O=C(Cn1ncc(Cl)c(Cl)c1=O)NCC1CCCCC1 | 98.9 | 99.1
N/C(CCS(=O)(=O)c1ccc(Cl)cc1)=N\OC(=O)c1ccccc1C(F)(F)F | 94.2 | 93.6
CC1(C)N=C(N)N=C(N)N1c1ccc(OCCCOc2ccccc2)c(Cl)c1 | 59.8 | 64.1
C#Cc1ccc(NC(=O)C2(C)CCN2C(=O)CC(c2ccccc2)c2ccccc2)cc1 (configuration not stated) | 94.4 | 89
CC(=O)CSc1ccc(-c2nc3ccccc3[nH]2)cn1 | 92.1 | 92.5
CCOC(=O)c1c(NC(=O)COc2ccccc2OCC)sc2c1CC(C)(C)NC2(C)C | 95.8 | 99.3
Cc1ccc(OCC(=O)Nc2ccccc2C(N)=O)cc1 | 66.8 | 68.1
CCCNC(=O)c1ccc(-c2nc3ccccc3s2)s1 | 87.8 | 83.5
OCC1OC(n2cnc3c(NCc4ccco4)ncnc32)C(O)C1O (configuration not stated) | 46.1 | 54.3
CCOc1ccc2cc(C#N)c(SCC(=O)OC)nc2c1 | 57.9 | 50.3
COc1ccc(C(=O)NC(=O)Nc2cc(C)ccn2)cc1 | 95.3 | 95.4
COc1ccccc1-c1cc2nc(-c3ccccc3)cc(N3CCN(C(=O)c4ccco4)CC3)n2n1 | 81.9 | 66
COC(=O)c1ccccc1NC(=O)c1cc(-c2ccc(O)cc2)on1 | 15.1 | 27.9
N=c1oc2cc(O)ccc2cc1C(=O)Nc1ccc(Cl)cc1 | 34.3 | 39.3
O=C(N/N=C/c1ccccc1)c1ccc2c(c1)OCO2 | 61.2 | 56.1
CC(C)OC(=O)c1sc2nc(-c3ccccc3)ccc2c1N | 58.5 | 60.3
